Source: PubChem
In the library only some 2.9% were active in any assay of this set; here they are far more common.
D3 antag – D3 dopamine receptor (human) antagonism | 360,000 tested, 2.5% active | AID 652054 | D3R cells, DiscoveRx beta-arrestin luminescence, antagonist mode; active compounds read low | P35462 | max response, negative = inhibition, %; in the data active = max response below about -50%; note: % is set by controls: 0 for no effect and ±100 for the full control effect
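Cells expressing the human receptor were seeded at 1500 cells/well, incubated overnight at 37 degrees C in 5% CO2, then exposed to library compounds with dopamine controls for 90 minutes at 37 degrees C before luminescent detection.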
D3 ag – agonists of human D3 dopamine receptor. D3R DiscoveRx beta-arrestin cells, luminescence, 90 min. max activation, %. 410,000 tested, 0.58% active; in the data active = max activation above about 30%; note: 0% is about no effect
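Agonist mode: compounds and dopamine controls were applied to plated cells for 90 min at 37 degrees C after an overnight attachment at 1500 cells/well. Luminescent read-out followed 30 - 60 minutes at room temperature with DiscoveRx detection reagent.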
B2AR arrestin – beta2AR (human) beta-arrestin recruitment activity. P07550. 330,000 tested, 0.02% active. Potency, µM (series often up to 46.1 µM), for the others: top-dose activation, hits mostly activators. beta-arrestin recruitment to beta2AR, cell-based reporter; active = well fitted activation curve with a large enough effect;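 note: potency is the fitted concentration of half-maximal effect; 0% = DMSO controls and full agonism = EC100 isoproterenol or metaproterenol; nearly all actives have a fitted effect of over 65% in size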
Target sequence (P07550 whole entry, looked up): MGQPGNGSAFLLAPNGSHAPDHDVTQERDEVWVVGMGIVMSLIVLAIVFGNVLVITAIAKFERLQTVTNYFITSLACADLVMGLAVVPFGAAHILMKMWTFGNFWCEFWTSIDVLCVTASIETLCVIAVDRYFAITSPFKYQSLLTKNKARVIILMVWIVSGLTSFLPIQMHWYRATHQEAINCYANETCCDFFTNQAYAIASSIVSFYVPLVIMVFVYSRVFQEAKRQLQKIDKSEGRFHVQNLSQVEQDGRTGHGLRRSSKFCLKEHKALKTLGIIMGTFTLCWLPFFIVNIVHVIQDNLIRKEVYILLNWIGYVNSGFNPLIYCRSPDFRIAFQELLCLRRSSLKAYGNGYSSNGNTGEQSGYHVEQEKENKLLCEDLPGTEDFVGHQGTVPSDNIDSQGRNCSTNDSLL
TSHR antagonist – antagonists of human thyroid stimulating hormone receptor | TSHR-expressing cells, TSH-stimulated cAMP HTRF, 2 h; active compounds read low | activity change, negative = inhibition, % at 11.5 µM | 330,000 tested, 0.2% active | AID 504810;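 active = activity change below a set negative limit, meaning inhibition stronger than a set level, cut at about -70% in these data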; note: % is set by controls: 0 for no effect and ±100 for the full control effect
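Competitive HTRF cAMP read-out (cryptate anti-cAMP antibody, cAMP-d2; 30 min, room temperature) in freshly harvested TSHR cells. Compounds added before TSH at EC80 (4nM final), followed by 2 hours' incubation at 37 deg C.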
Numbers without * were called inactive; ? = inconclusive; nt = not tested or not shown.

SMILES | D3 antag | D3 ag | B2AR arrestin | TSHR antagonist
CCN1CCCC1CNC(=O)c1c(O)c2c([nH]c1=O)CCCC2 (centres undefined) | -11 | -3 | 0% | 0
CCOC(=O)c1[nH]c2ccc(OC)cc2c1NC(=O)CCN1CCSCC1 | -7 | 0 | -2% | 9
Cc1cccc(C)c1NC(=O)Cn1c(=O)n(Cc2ccc3c(c2)OCO3)c(=O)c2oc3ccccc3c21 | nt | 6 | nt | nt
Cc1noc(C)c1C(=O)Nc1sc2c(c1C(N)=O)CCCCC2 | 23 | 47* | 0% | -1
CN(CC1CCN(CCc2cccc(C(F)(F)F)c2)CC1)C(=O)c1ccc(F)cc1 | -87* | -24 | 0% | 10
NS(=O)(=O)c1ccc(CCNC(=O)c2ccc3nc(CCc4ccccc4)oc3c2)cc1 | nt | 6 | nt | nt
NC(=O)N1CCN(CCCN2c3ccccc3Sc3cc(Cl)ccc32)CC1 | -69* | -7 | nt | nt
CC1CCN(S(=O)(=O)c2ccc3ccccc3c2)CC1 | -9 | 6 | 0% | -9
CS(=O)(=O)c1nc(-c2cccs2)cc(C(F)(F)F)n1 | nt | nt | ? | -38
CCS(=O)(=O)c1nc(S(=O)(=O)c2ccc(Cl)cc2)c(N2CCCC2)s1 | 4 | 0 | 0% | 24
COc1cccc(CNC(=O)CN2C(=O)CSc3ccc(S(=O)(=O)N4CCOCC4)cc32)c1 | 1 | 6 | 0% | -140*
O=c1c2ccccc2c(/C=N/n2cnnc2)c(O)n1-c1ccccc1F | -5 | -1 | -1% | 3
CCOc1ccc(-c2cc3nc(C4CCN(C(=O)OC(C)(C)C)CC4)c(C(=O)Nc4ccc(C)cc4C)cn3n2)cc1 | nt | 17 | nt | nt
Cc1cc(N2CCC(C(=O)Nc3ccccc3Cl)CC2)n2nc(C)c(-c3ccc(Cl)cc3)c2n1 | nt | 5 | nt | nt
O=C1C(Cc2ccccc2)Nc2ncnc(N3CCCCC3)c2N1Cc1ccccc1 (centres undefined) | -9 | -9 | 0% | -1
CC(C)(C)OC(=O)N1CCC(c2c(C(=O)NCc3ccco3)cnn2-c2ccccc2Cl)CC1 | nt | -3 | nt | nt
O=C(NCCN1CCC(n2c(=O)[nH]c3ccccc32)CC1)c1ccc(Cl)cc1Cl | -92* | -15 | nt | nt
CCOc1ccc(S(=O)(=O)NCc2nc3cccnc3n2Cc2ccccc2OC)cc1 | nt | 7 | nt | nt
COc1ccccc1C1CCN(Cc2cccc3ccccc23)CC1 | -10 | -47 | -1% | 12
Cc1ccc(N2CCN(CC(O)COC3CCCCC3)CC2)cc1 (centres undefined) | -90* | -13 | -1% | 7
COc1cccc(CC2(CO)CCN(Cc3ccc4cccc(F)c4n3)CC2)c1 | -82* | -17 | 0% | 13
CCOc1cccc2cc(S(=O)(=O)c3ccccc3F)c(=O)oc12 | nt | -7 | nt | nt
O=C(CN1CCOCC1)Nc1ccc(S(=O)(=O)N2CCCCCC2)cc1 | 4 | 31* | 0% | 27
COc1ccc(NS(=O)(=O)c2cccc(C(=O)NC3CCN(Cc4ccccc4)CC3)c2)cc1 | -53* | -23 | 0% | 26
CCc1ccc(C(=O)/C=C/c2ccc([N+](=O)[O-])o2)cc1 | -56* | -2 | ? | -30
SMILES | D3 antag | D3 ag | B2AR arrestin | TSHR antagonist
Cc1ccc(O)c2ncccc12 | nt | -8 | nt | nt
CCOC(=O)[C@H]1[C@H]2COc3ccc(OC)cc3[C@@H]2N2C(=O)CN(CCc3c[nH]c4ccccc34)C(=O)[C@@]12C | -3 | 58* | 0% | -11
COC(=O)c1ccc(-c2noc(CN(C)CCC3CCCCO3)n2)cc1 (centres undefined) | 7 | 10 | 0% | ?
Cc1cc(=O)oc2cc(OCC(O)CN3CCc4ccccc4C3)ccc12 (centres undefined) | -55* | -22 | 0% | -4
Cc1ccc(C)c(N2CCN(CCCNC(=O)Cn3c(-c4cccs4)cc4ccccc43)CC2)c1 | nt | -15 | nt | nt
COC(=O)CSC1=C(C#N)C(=O)NC(c2ccccc2)S1 (centres undefined) | -74* | -2 | 0% | 6
Cc1cc(C)c2oc(C(=O)N(Cc3ccccc3)c3ccccn3)cc(=O)c2c1 | -9 | 8 | 0% | 4
COc1ccc(/C=N\NC(=O)CCN2CCN(c3ccccc3)CC2)cc1OC | ? | 15 | 0% | 0
CCCc1nnc(NC(=O)c2cc(=O)c3cc(Cl)ccc3o2)s1 | nt | 8 | nt | nt
CCN1CCN(c2oc(COc3ccc(-c4ccccc4)cc3)nc2C#N)CC1 | -80* | -20 | 0% | 12
O=C(Nc1ccccc1Cl)c1c(F)c(F)c(F)c(F)c1F | -62* | -5 | nt | nt
CCN(CC)CCNC(=O)c1ccc(N2CCCCC2)c(NS(=O)(=O)c2ccc(C)cc2)c1 | -82* | -13 | 0% | 2
Cc1ccc(C(=O)NCCN2CCC(n3c(=O)[nH]c4ccccc43)CC2)cc1F | -70* | -11 | nt | nt
CCc1ccc(S(=O)(=O)Nc2cc3c(cc2C)n(C)c(=O)c(=O)n3C)cc1 | nt | 5 | nt | nt
Cc1ccccc1S(=O)(=O)N1[C@@H](c2ccc(Br)cc2)C(C(=O)O)=CC[C@H]1c1ccc(Cl)cc1 | -11 | -27 | 0% | -7
COc1ccc(-n2cc(-c3ccccc3)c3c(N4CCN(CCO)CC4)ncnc32)cc1 | -4 | 24 | 0% | -4
O=C1c2ccccc2C(=O)N1CC#CCN1CCN(C(c2ccccc2)c2ccccc2)CC1 | -88* | -18 | 0% | 3
CCOC(=O)C1=C(C)N=c2s/c(=C\c3ccc(OC(C)=O)cc3)c(=O)n2C1/C=C/c1ccccc1 (centres undefined) | 4 | -11 | 0% | 17
CCOC(=O)c1ccc(NC(=O)c2noc3c2CCCC3)cc1 | nt | -9 | nt | nt
Cc1noc(C)c1S(=O)(=O)N1CCCC(C(=O)NCCc2ccc(Cl)cc2)C1 (centres undefined) | -72* | 1 | 0% | -2
CCCCCCc1cc2cc(S(=O)(=O)c3ccc(F)c(Cl)c3)c(=O)oc2cc1O | 30 | 69* | -1% | -22
C=CCOc1cccc(C2/C(=C(/O)c3ccccc3)C(=O)C(=O)N2CCN2CCOCC2)c1 (centres undefined) | -10 | -4 | 1% | 2
COc1cc(/C=N/N2CCN(Cc3ccc(C)cc3)CC2)cc(OC)c1O | -79* | -23 | 0% | -1
CC1CCN(S(=O)(=O)c2ccc3[nH]cc(C(=O)NCc4ccc(F)cc4)c(=O)c3c2)CC1 | nt | 4 | nt | nt
COC(=O)C(NC(=O)CCc1c(C)nc2c(-c3ccccc3)c(C)nn2c1C)C(C)C (centres undefined) | nt | 0 | nt | nt
SMILES | D3 antag | D3 ag | B2AR arrestin | TSHR antagonist
N#Cc1ccc(OCC(O)CN2CCN(C(c3ccccc3)c3ccccc3)CC2)cc1 (centres undefined) | -54* | -24 | 0% | 9
O=C(Nc1sc2c(c1C(=O)NCCO)CCCC2)c1ccco1 | 25 | 17 | 0% | -8
CN(C)CCCNc1oc(-c2ccc(Cl)cc2)nc1S(=O)(=O)c1ccccc1 | -73* | -29 | 0% | 3
COc1ccc(OC)c(/C=C/C(=O)Nc2ccc(C(=O)OCCC(C)C)cc2)c1 | nt | 2 | nt | nt
CCN1CCCC1CNC(=O)c1cc(OC)c(OC)c(OC)c1 (centres undefined) | -61* | -1 | 0% | 3
Cc1cc(N/N=C/c2ccc(O)cc2O)nc(-c2ccccc2O)n1 | 54 | 16 | -1% | -25
COc1ccc(C(CNC(=O)c2cccc(Br)c2)N2CCCC2)cc1 (centres undefined) | -87* | -5 | -1% | -4
Cc1cc(C(=O)COC(=O)C2=NNC(=O)CC2)c(C)n1-c1cccc(C(F)(F)F)c1 | 20 | 41* | 0% | -3
